From PubChem
Sampled rows, rich in hits. Any-hit rate of the full collection: about 5.9%.
ABHD5 PLIN5 PPI: ABHD5-PLIN5 interaction inhibitors, primary screen, cell lysate, split luciferase complementation, luminescence. Perilipin-5 (Homo sapiens) + 1-acylglycerol-3-phosphate O-acyltransferase ABHD5 (Homo …. Split G. princeps luciferase complementation, 4 h. inhibition, % at 4 µM. 360,000 tested, 0.78% active;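 active = inhibition above the mean inhibition across every tested compound plus 3 SD, cut at about 22% in these data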;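 also: 0% = DMSO only wells and the 100% control is not disclosed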
Target sequence (Q00G26 whole entry, looked up): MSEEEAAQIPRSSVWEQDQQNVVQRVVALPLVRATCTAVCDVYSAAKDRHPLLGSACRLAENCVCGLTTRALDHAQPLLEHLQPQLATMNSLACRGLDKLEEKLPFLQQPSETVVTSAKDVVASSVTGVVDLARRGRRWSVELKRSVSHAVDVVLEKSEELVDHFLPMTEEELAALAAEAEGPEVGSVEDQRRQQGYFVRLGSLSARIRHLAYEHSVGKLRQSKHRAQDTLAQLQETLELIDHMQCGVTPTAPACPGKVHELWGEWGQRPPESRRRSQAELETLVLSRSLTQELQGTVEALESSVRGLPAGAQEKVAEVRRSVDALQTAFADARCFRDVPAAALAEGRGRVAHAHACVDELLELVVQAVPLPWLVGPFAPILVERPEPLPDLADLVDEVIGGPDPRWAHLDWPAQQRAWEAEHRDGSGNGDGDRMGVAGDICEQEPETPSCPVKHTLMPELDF
Target sequence (Q8WTS1 whole entry, looked up): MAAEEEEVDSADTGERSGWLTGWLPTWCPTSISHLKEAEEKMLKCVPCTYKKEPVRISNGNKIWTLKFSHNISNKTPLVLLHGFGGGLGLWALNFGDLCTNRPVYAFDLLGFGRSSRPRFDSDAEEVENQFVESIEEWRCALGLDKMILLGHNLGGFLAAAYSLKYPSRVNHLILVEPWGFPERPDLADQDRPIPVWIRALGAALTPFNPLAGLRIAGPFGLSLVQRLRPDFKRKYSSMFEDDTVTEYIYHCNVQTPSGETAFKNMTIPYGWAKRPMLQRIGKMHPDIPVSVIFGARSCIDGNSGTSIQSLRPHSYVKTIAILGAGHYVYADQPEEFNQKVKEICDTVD
Rtt109 Vps75: inhibitors of C. albicans Rtt109/Vps75 HAT, primary screen, biochemical, ThioGlo CoA-SH fluorescence, plate reader; Histone acetyltransferase RTT109 (Candida albicans (strain SC5314 / ATCC MYA-2876)), …; purified Rtt109/Vps75, 4 h; inhibition, % at 34.9 µM; 330,000 tested, 0.16% active; AID 540336, 2011;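 active = inhibition of at least 50% in every replicate; inconclusive = best replicate reaches 50% inhibition but some replicates fall short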
PRMT1 FP inh: PRMT1 methyltransferase inhibitors, primary screen, biochemical, fluorescence polarization | recombinant PRMT1, activity-based probe fluorescence polarization | inhibition, % at 2.79 µM | 370,000 tested, 1.3% active | AID 652257, 2013;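 active = inhibition above about 21% made by adding two undisclosed values, limit read from the data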
LANA-H2B inh: blockers of LANA interaction with H2A/H2B – biochemical, FP readout, HTS, primary screen. AID 2629, 2010. Protein LANA1 (Human herpesvirus 8 type P (isolate GK18)), Q9QR71. 320,000 tested, 0.6% active. cell-free LANA-H2A/H2B peptide, fluorescence polarization. inhibition, % (test concentration not listed); in the data active = inhibition mostly above about 10%, no sharp cut-off; inactive = mostly below about 6.7%
ALR inh: inhibitors of human ALR sulfhydryl oxidase, primary screen, biochemical, H2O2 detection, HRP-luminol luminescence, single point. AID 485317, 2010. 290,000 tested, 3.8% active. inhibition, % (test concentration not listed). purified ALR, DTT oxidation;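 active = mean replicate inhibition above about 79%, with every replicate also reaching it, limit read from the data; inconclusive = only one of the two criteria met; inactive = mean below limit and not every replicate reaching it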
rCAG binder: binders of r(CAG) RNA repeats, primary screen, biochemical, fluorescence; r(CAG) RNA repeat, TO-PRO-1 dye displacement fluorescence; inhibition, % at 3 µM; 370,000 tested, 1.3% active; AID 651821, 2012;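 active = inhibition above the plate cutoff, the mean of all test compounds on that plate plus 3 SD, cut at about 35% in these data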;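 also: 0% = DMSO alone and 100% = 100 µM mitoxantrone as full dye displacement; higher means more dye released from RNA so lower well fluorescence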
An asterisk follows results filed as active.

For CC(=O)Nc1ccc2c(c1)c1ccccc1n2C(C)=O the results were ABHD5 PLIN5 PPI 3.0, Rtt109 Vps75 -2.6, PRMT1 FP inh 1.7, LANA-H2B inh -0.6, ALR inh -20.5 and rCAG binder 2.5.
C[C@H](O)[C@@H]1C(=O)N2CCc3c([nH]c4c(-c5ccc6c(c5)OCO6)cccc34)[C@@H]2C[C@@H]1N(C)C(=O)Nc1ccccc1 was read as PRMT1 FP inh 0.9 and rCAG binder 4.4.
CCc1ccccc1NC(=O)CSc1nc(C)c(C)o1 was read as ABHD5 PLIN5 PPI 0.0, Rtt109 Vps75 15.7, PRMT1 FP inh -0.3, LANA-H2B inh 3.4, ALR inh 98.8* and rCAG binder -0.7.
For O=C(NC(=S)N1CCN(c2ccc([N+](=O)[O-])cc2)CC1)c1ccccc1 the results were ABHD5 PLIN5 PPI -0.5, Rtt109 Vps75 5.1, PRMT1 FP inh 2.9, LANA-H2B inh 3.1, ALR inh -2.7 and rCAG binder 0.8.
For CC(=O)c1ccc(OCC(=O)N(C)CC(=O)Nc2ccc(N3CCOCC3)cc2)cc1 the results were ABHD5 PLIN5 PPI -2.6, Rtt109 Vps75 10.2, PRMT1 FP inh -1.7, ALR inh 18.4 and rCAG binder 0.4.
For Cc1cccc(N=Nc2c(N)n[nH]c2N)c1 the results were ABHD5 PLIN5 PPI 5.5, Rtt109 Vps75 20.1, PRMT1 FP inh 4.1, LANA-H2B inh 0.7, ALR inh 93.4* and rCAG binder 0.6.
For Cc1[nH]c2ccccc2c1SCc1ccccc1 the results were ABHD5 PLIN5 PPI -4.3, Rtt109 Vps75 2.9, PRMT1 FP inh 2.7, LANA-H2B inh 4.6, ALR inh 99.2* and rCAG binder 3.0.
`COc1ccc(/C=C/C(=O)c2ccc(OC)cc2OC)c(OC)c1` gave ABHD5 PLIN5 PPI -2.7, Rtt109 Vps75 0.7, PRMT1 FP inh 2.6, LANA-H2B inh 1.9, ALR inh 4.1 and rCAG binder 2.6.
Cc1ccsc1/C=N/Nc1nc2ccccc2s1 was read as ABHD5 PLIN5 PPI 2.9, Rtt109 Vps75 -2.3, PRMT1 FP inh 0.0 and rCAG binder 20.0.
For C=C(C)Cn1c(N)cc(=O)nc1SCC(=O)Nc1cccc(C(F)(F)F)c1 the results were ABHD5 PLIN5 PPI -3.1, Rtt109 Vps75 -1.2, PRMT1 FP inh -6.1, LANA-H2B inh 4.6, ALR inh 97.2* and rCAG binder 0.4.
Screening N#Cc1ccc(C#Cc2ccc3oc4ccccc4c(=O)c3c2)cc1 returned ABHD5 PLIN5 PPI -13.3, Rtt109 Vps75 1.5, PRMT1 FP inh -2.4, LANA-H2B inh 25.2*, ALR inh -1.6 and rCAG binder 6.1.
Cc1ccc(C(=O)n2ccc3ccc(-c4ccc5ccn(Cc6ccc(C#N)cc6)c5c4)cc32)cc1 was read as PRMT1 FP inh 8.2 and rCAG binder 22.0.
Screening COc1ccccc1C(=O)Nc1ccc(S(=O)(=O)Nc2cc(C)nc(C)n2)cc1 returned ABHD5 PLIN5 PPI 6.1, Rtt109 Vps75 -0.5, PRMT1 FP inh -2.4, LANA-H2B inh 4.7, ALR inh -6.5 and rCAG binder 10.1.
C=CCc1ccccc1OCC(O)CN1C(=O)c2ccccc2C1=O (centres undefined) was read as ABHD5 PLIN5 PPI -6.1, Rtt109 Vps75 1.3, PRMT1 FP inh -2.0, LANA-H2B inh 12.7*, ALR inh -11.2 and rCAG binder -7.7.
For O=C(Nc1ccc([N+](=O)[O-])cc1)C1C(c2ccccc2)=C1c1ccccc1 the results were ABHD5 PLIN5 PPI -6.6, Rtt109 Vps75 -14.7, PRMT1 FP inh -1.1, LANA-H2B inh 17.7*, ALR inh -7.6 and rCAG binder 7.8.
`CNS(=O)(=O)c1cccc(C(=O)OCc2csc(-c3ccccc3)n2)c1` gave ABHD5 PLIN5 PPI -6.6, Rtt109 Vps75 -1.0, PRMT1 FP inh 2.9, LANA-H2B inh -3.6, ALR inh inconclusive and rCAG binder 1.2.
Screening CCOc1ccc(NC(c2ccccc2)P(=O)(OC)OC)cc1 (centres undefined) returned ABHD5 PLIN5 PPI 0.5, Rtt109 Vps75 -8.3, PRMT1 FP inh -2.6, LANA-H2B inh 6.6, ALR inh 89.4* and rCAG binder -6.7.
